In the supplement of paper PMC10849652:
The full data set covers some 7,900 targets. This sample favours those with a hit. About 0.6% of all pairs of compound and target were hits. Values without a mark were called inactive.

Key:
Experiment in all cases: log2 fold change, soluble protein after heating vs DMSO (PISA); higher = thermal stabilisation; K562 cells, 10 uM, 30 min; active = over 0.2 and 3.5 SD of the protein, either way, in both replicates (recomputed)
[1] = compound: CC1=C(C=C(C=C1)NC(=O)C2=CC(=CC=C2)C(C)(C)C#N)NC3=CC4=C(C=C3)N=CN(C4=O)C
How it was run: (§1)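 Soluble protein was quantified by TMTpro 16plex LC-MS/MS after channel sums were equalised. It was obtained as the supernatant after 21,000xg for 90 min from pooled aliquots of K562 cells (2×10^6 cells/mL, 10 μM compound, 30 min) heated for 3 min across 48°C-58°C and extracted in PBS with 0.5% NP-40 at 4°C. Thermal stability values are relative to control samples and come from duplicates. They are given as log2 fold changes.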

[2] = compound: CC1=C(C=C(C=C1)NC(=O)C2=CC(=CC=C2)N(C)C)NC(=O)C3=CC=C(C=C3)O
How it was run: as §1

[3] = compound: CC1=CC=C(C=C1)SC2=C3C=C(SC3=CN=C2)C(=O)N
How it was run: as §1

[4] = compound: CC1=NC(=CC=C1)C2=C(N=C(N2)C(C)(C)C)C3=CC4=NC=CN=C4C=C3
How it was run: as §1

Nexturastat A = compound: CCCCN(Cc1ccc(C(=O)NO)cc1)C(=O)Nc1ccccc1 [Nexturastat A]
How it was run: as §1

vemurafenib = compound: CCCS(=O)(=O)Nc1ccc(F)c(C(=O)c2c[nH]c3ncc(-c4ccc(Cl)cc4)cc23)c1F [vemurafenib]
How it was run: as §1

[5] = compound: CCCS(=O)(=O)Nc1ccc(F)c(C(=O)c2c[nH]c3ncc(Cl)cc23)c1F
How it was run: as §1

[6] = compound: CCCc1cc(C)[nH]c(=O)c1CNC(=O)c1cc(-c2ccnc(N3CCN(C)CC3)c2)cc2c1cnn2C(C)C
How it was run: as §1

givinostat = compound: CCN(CC)Cc1ccc2cc(COC(=O)Nc3ccc(C(=O)NO)cc3)ccc2c1 [givinostat]
How it was run: as §1

barasertib = compound: CCN(CCCOc1ccc2c(Nc3cc(CC(=O)Nc4cccc(F)c4)[nH]n3)ncnc2c1)CCOP(=O)(O)O [barasertib]
How it was run: as §1

[7] = compound: CC[C@@H]1C(=O)N(C)c2cnc(Nc3ccc(C(=O)NC4CCN(C)CC4)cc3OC)nc2N1C1CCCC1
How it was run: as §1

volasertib = compound: CC[C@@H]1C(=O)N(C)c2cnc(Nc3ccc(C(=O)N[C@H]4CC[C@H](N5CCN(CC6CC6)CC5)CC4)cc3OC)nc2N1C(C)C [volasertib]
How it was run: as §1

[8] = compound: CC[C@H](C)N1C=C(C2=C(C=C(C=C21)C3=CN=C(C=C3)N4CCNCC4)C(=O)NCC5=C(C=C(NC5=O)C)C)C
How it was run: as §1

epoxomicin = compound: CC[C@H](C)[C@@H](C(=O)N[C@@H]([C@@H](C)O)C(=O)N[C@@H](CC(C)C)C(=O)[C@]1(CO1)C)NC(=O)[C@H]([C@@H](C)CC)N(C)C(=O)C [epoxomicin]
How it was run: as §1

[9] = compound: CCn1c(C(=O)N(C2CC2)C2CC2)cc2c3c(ncn3C)c(Nc3cc(C)n(C)n3)nc21
How it was run: as §1

[10] = compound: CCn1cc(-c2ccnc3[nH]c(-c4cccc(CN(C)C)c4)cc23)c(-c2ccc(NC(=O)N(C)C)cc2)n1
How it was run: as §1

[11] = compound: CN(C)CC(=O)Nc1ccc2[nH]c(=O)c3ccccc3c2c1
How it was run: as §1

rosiglitazone = compound: CN(CCOC1=CC=C(C=C1)C[C@H]2C(=O)NC(=O)S2)C3=CC=CC=N3 (racemic) [rosiglitazone]
How it was run: as §1

[12] = compound: CN1C2=C(C3=C1C(=O)N(N=C3)CC4=CC(=CC=C4)N)SC(=C2)S(=O)C
How it was run: as §1

[13] = compound: CN1CCC(CNc2ccc3ncc(-c4cccc(OC(F)(F)F)c4)n3n2)CC1
How it was run: as §1

Chain of UniProt Q00536 (Q00536 whole entry, looked up): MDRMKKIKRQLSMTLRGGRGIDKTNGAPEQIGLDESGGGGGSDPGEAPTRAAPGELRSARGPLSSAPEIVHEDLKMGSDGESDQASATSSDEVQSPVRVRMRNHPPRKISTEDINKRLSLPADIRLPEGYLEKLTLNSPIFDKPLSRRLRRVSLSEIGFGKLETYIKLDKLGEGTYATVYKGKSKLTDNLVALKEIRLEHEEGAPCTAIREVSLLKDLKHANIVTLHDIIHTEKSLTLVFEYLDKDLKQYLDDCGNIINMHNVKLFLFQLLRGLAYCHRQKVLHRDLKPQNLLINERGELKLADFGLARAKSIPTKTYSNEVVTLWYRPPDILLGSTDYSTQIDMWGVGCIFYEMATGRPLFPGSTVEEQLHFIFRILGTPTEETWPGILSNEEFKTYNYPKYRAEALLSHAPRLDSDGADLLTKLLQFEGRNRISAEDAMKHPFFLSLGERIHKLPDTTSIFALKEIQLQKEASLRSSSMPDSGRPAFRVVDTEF
Chain of UniProt Q9Y5S2 (Q9Y5S2 whole entry, looked up): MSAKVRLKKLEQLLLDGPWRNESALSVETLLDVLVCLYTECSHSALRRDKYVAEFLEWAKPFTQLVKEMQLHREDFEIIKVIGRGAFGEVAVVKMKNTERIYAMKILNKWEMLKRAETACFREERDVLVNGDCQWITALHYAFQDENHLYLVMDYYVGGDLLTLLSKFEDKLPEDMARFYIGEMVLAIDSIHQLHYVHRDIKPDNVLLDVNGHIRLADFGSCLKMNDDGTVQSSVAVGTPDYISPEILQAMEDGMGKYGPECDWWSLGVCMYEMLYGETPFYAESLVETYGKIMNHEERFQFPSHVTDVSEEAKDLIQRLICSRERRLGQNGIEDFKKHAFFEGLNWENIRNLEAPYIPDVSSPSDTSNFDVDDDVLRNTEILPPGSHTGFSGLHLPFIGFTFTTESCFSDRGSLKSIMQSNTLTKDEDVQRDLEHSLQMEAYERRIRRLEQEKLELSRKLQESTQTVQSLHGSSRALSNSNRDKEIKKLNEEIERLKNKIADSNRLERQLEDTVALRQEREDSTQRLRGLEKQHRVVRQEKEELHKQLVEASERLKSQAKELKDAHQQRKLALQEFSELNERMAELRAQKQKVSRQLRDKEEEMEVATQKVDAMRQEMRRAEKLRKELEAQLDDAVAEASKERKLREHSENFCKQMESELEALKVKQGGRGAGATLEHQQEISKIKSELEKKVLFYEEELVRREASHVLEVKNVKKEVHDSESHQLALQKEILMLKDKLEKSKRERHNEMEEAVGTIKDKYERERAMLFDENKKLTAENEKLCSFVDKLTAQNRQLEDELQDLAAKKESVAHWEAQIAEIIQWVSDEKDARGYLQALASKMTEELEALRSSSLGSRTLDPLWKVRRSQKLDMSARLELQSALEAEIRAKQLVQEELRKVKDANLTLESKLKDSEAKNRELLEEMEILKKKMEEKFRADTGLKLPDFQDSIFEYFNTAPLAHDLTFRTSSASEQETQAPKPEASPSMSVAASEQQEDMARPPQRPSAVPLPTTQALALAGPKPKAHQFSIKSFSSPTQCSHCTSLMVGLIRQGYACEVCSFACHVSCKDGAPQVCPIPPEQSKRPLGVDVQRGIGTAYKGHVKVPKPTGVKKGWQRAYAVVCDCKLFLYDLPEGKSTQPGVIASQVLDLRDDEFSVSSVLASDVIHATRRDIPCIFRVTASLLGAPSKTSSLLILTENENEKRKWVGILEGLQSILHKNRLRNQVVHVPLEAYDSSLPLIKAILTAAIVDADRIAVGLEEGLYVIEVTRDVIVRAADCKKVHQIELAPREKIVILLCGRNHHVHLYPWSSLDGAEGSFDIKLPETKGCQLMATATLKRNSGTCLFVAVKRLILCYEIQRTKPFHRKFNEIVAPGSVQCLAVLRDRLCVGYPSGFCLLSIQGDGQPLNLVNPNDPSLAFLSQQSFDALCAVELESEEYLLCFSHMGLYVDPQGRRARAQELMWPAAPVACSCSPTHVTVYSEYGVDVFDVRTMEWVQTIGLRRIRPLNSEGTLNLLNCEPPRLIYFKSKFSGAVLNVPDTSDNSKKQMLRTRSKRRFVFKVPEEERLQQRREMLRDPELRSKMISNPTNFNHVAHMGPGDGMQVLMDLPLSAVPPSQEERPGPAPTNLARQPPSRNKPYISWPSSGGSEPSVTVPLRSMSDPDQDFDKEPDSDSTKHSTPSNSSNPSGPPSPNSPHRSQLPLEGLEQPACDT
Chain of UniProt O75794 (O75794 whole entry, looked up): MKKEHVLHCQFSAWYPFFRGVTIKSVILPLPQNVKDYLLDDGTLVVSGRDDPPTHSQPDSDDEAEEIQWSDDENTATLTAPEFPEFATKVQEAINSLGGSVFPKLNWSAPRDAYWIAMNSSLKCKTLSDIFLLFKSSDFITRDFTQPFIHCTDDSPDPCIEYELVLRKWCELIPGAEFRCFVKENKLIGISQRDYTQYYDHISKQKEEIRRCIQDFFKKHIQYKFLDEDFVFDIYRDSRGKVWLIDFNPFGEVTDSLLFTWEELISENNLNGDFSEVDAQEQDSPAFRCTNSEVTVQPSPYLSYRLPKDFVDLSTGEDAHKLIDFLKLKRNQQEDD
Chain of UniProt Q8IWX8 (Q8IWX8 whole entry, looked up): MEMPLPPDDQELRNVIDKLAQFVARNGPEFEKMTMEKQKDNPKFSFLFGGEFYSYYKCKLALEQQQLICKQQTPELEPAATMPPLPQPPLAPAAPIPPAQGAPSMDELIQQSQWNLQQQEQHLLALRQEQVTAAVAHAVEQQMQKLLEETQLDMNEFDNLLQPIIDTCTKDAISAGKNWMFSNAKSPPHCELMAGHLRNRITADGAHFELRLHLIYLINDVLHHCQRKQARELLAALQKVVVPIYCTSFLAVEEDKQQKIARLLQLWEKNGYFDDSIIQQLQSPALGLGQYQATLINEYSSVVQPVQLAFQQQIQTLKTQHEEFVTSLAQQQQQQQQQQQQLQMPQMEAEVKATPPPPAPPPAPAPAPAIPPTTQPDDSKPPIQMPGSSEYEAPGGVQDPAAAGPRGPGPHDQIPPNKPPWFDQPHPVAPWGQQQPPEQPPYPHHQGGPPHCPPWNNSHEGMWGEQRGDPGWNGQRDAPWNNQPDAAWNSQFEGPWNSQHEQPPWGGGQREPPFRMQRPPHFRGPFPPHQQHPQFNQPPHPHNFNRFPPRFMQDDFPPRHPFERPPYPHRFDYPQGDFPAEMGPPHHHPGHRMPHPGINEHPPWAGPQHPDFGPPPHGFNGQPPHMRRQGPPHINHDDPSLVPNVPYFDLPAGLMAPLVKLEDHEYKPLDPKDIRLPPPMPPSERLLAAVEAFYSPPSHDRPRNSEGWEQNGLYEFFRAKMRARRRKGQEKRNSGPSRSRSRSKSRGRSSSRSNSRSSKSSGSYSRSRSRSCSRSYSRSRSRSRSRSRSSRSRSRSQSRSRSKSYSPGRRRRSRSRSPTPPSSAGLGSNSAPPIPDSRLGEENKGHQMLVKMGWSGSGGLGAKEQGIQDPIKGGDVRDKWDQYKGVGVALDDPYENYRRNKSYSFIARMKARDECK
Chain of UniProt P45973 (P45973 whole entry, looked up): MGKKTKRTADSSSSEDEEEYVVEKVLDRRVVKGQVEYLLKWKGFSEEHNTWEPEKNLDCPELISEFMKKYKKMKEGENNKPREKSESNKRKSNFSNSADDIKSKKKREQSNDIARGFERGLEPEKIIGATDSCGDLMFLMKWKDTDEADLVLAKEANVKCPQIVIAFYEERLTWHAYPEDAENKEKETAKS
Chain of UniProt P46108 (P46108 whole entry, looked up): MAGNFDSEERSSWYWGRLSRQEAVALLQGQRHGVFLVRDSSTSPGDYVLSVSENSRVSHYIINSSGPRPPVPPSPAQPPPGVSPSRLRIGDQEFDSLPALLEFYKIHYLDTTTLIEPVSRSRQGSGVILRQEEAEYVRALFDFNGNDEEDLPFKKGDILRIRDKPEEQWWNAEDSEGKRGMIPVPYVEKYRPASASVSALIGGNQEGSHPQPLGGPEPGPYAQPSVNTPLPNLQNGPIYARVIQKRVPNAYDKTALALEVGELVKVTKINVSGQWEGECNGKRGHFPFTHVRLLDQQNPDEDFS
Chain of UniProt Q8N4Q1 (Q8N4Q1 whole entry, looked up): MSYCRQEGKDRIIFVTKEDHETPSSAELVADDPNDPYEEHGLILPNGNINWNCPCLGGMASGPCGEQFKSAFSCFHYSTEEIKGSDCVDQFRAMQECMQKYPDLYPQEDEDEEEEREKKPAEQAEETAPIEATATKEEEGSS
Chain of UniProt O60563 (O60563 whole entry, looked up): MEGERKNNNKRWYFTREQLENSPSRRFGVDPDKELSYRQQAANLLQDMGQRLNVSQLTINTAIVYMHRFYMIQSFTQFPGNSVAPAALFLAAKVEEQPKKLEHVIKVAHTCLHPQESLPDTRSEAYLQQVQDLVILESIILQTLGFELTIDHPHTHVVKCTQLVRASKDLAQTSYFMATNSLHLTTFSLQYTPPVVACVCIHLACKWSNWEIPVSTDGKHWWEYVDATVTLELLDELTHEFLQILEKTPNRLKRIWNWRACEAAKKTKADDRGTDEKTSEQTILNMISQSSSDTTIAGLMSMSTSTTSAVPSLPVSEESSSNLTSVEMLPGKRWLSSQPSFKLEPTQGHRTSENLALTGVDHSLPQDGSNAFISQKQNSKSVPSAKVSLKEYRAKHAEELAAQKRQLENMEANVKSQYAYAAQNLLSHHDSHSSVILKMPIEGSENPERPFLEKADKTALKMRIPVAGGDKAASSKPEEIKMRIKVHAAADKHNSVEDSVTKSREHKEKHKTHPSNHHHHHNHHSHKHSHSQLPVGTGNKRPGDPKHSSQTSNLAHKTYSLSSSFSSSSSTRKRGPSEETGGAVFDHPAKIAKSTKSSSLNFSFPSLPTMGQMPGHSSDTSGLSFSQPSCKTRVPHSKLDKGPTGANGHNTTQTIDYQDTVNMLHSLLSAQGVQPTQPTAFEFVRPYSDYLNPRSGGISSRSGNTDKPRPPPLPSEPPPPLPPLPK
Chain of UniProt P20674 (P20674 whole entry, looked up): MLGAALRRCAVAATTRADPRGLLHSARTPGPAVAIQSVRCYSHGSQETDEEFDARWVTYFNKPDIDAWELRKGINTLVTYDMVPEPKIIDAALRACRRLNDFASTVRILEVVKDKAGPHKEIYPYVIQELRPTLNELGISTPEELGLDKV

Target | log2 fold change [1] | log2 fold change [2] | log2 fold change [3] | log2 fold change [4] | log2 fold change (Nexturastat A) | log2 fold change (vemurafenib) | log2 fold change [5] | log2 fold change [6] | log2 fold change (givinostat) | log2 fold change (barasertib) | log2 fold change [7] | log2 fold change (volasertib) | log2 fold change [8] | log2 fold change (epoxomicin) | log2 fold change [9] | log2 fold change [10] | log2 fold change [11] | log2 fold change (rosiglitazone) | log2 fold change [12] | log2 fold change [13]
CSNK2A2 (UniProt P19784) | -0.037 | 0.009 | 0.021 | 0.005 | 0.004 | 0 | 0.08 | -0.035 | 0.03 | 0.003 | -0.053 | -0.122 | 0.028 | 0.029 | 0.01 | -0.043 | -0.006 | 0.066 | -0.038 | -0.244 (active)
CHEK1 (UniProt O14757) | -0.023 | -0.013 | 0.05 | 0.037 | -0.048 | 0.017 | 0 | -0.022 | 0.029 | 0.033 | -0.137 | -0.274 (active) | 0.005 | 0.055 | -0.012 | -0.101 | 0.003 | 0.046 | -0.029 | -0.159
CCNT1 (UniProt O60563) | -0.033 | -0.018 | -0.02 | 0.005 | 0.218 | 0.027 | 0.007 | 0.023 | 0.022 | 0.022 | 0.023 | -0.085 | 0.069 | -0.063 | 0.028 | 0.035 | -0.055 | -0.024 | 0.132 | -0.036
CDC123 (UniProt O75794) | -0.033 | 0.006 | 0.043 | 0.048 | 0.013 | 0.011 | 0.02 | 0.038 | -0.01 | 0.028 | 0.06 | -0.002 | 0.07 | 0.137 | -0.012 | -0.021 | 0.015 | 0.034 | -0.009 | -0.1
CDC42BPB (UniProt Q9Y5S2) | -0.073 | -0.07 | -0.034 | -0.072 | 0.052 | -0.046 | -0.034 | 0.079 | -0.096 | -0.087 | 0.171 | 0.051 | -0.105 | -0.065 | 0.008 | 0.062 | 0.046 | 0.049 | 0.048 | -0.195
CRKL (UniProt P46109) | -1.25 (active) | -0.029 | 0.014 | 0.019 | -0.003 | -0.018 | -0.009 | -0.024 | 0.009 | 0.01 | -0.012 | -0.039 | 0.007 | 0 | 0.008 | 0 | 0.012 | 0.017 | 0 | -0.016
CHERP (UniProt Q8IWX8) | -0.042 | -0.088 | -0.053 | 0.003 | -0.006 | 0.018 | 0.127 | 0.075 | 0.107 | 0.055 | -0.162 | -0.888 (active) | -0.014 | 0.064 | -0.024 | 0.022 | 0.041 | -0.004 | 0.102 | -0.05
CDK9 isoform 2 (UniProt P50750) | 0.053 | -0.067 | -0.001 | -0.084 | 0.155 | -0.052 | 0.024 | 0.036 | 0.014 | 0.002 | -0.01 | 0.078 | 0.064 | -0.06 | 0.016 | -0.092 | -0.042 | -0.019 | 0.178 | 0.205
CDC42BPA isoform 6 (UniProt Q5VT25) | 0.151 | -0.079 | 0.01 | -0.015 | 0.123 | 0.004 | 0.141 | -0.013 | 0.051 | 0.04 | -0.021 | -0.86 (active) | 0.053 | 0.001 | 0.002 | 0 | 0.042 | 0.026 | 0.078 | -0.359
CDK16 isoform 2 (UniProt Q00536) | 0.003 | -0.017 | 0.028 | 0.021 | -0.052 | -0.072 | 0.027 | -0.101 | -0.043 | -0.023 | -0.049 | -0.316 | -0.014 | 0.02 | -0.113 | 0.001 | 0.041 | 0.061 | -0.074 | 0.135
CRK (UniProt P46108) | -0.814 (active) | -0.019 | 0.015 | 0.091 | -0.006 | 0.048 | 0.009 | -0.008 | 0.002 | 0.046 | -0.059 | -0.085 | 0.005 | 0.026 | 0.002 | -0.039 | 0.002 | 0.033 | -0.028 | -0.022
CHCHD4 isoform 2 (UniProt Q8N4Q1) | 0.373 | 0.001 | 0.157 | -0.035 | -0.026 | -0.015 | 0.412 | -0.063 | 0.029 | -0.024 | -0.009 | -0.125 | -0.096 | -0.186 | -0.034 | 0.231 | -0.023 | -0.007 | -0.107 | 0.795 (active)
CBX5 (UniProt P45973) | 0.051 | 0.029 | 0.073 | 0.113 | 0.027 | 0.045 | 0.085 | -0.051 | 0.043 | -0.05 | -0.033 | -0.128 | 0.048 | -0.022 | -0.034 | -0.057 | -0.034 | -0.012 | -0.121 | -0.003
COX5A (UniProt P20674) | -0.005 | -0.074 | 0 | -0.016 | 0.072 | 0.165 | -0.114 | -0.093 | -0.092 | 0.085 | 0.048 | -0.08 | -0.081 | 0.234 | -0.018 | 0.072 | -0.001 | -0.042 | -0.063 | 0.269
CBX1 (UniProt P83916) | 0.049 | -0.005 | 0.04 | 0.318 (active) | -0.026 | 0.07 | 0.057 | -0.011 | -0.042 | -0.009 | 0.001 | -0.119 | 0.103 | -0.022 | -0.007 | -0.037 | -0.013 | 0.009 | 0.028 | -0.014
CPSF6 isoform 2 (UniProt Q16630) | 0.054 | 0.02 | -0.027 | 0.02 | -0.042 | 0.001 | -0.069 | 0.035 | 0.048 | -0.042 | 0.016 | 0.02 | 0.016 | -0.014 | -0.037 | -0.036 | -0.062 | 0.008 | 0.004 | -0.014
